SENP6 inh – blocks the human protease SENP6; Q9GZR1; Recombinant SENP6 catalytic domain, aminoluciferin luminescence; inhibition, % at 10 µM; hit rate 1.8% among 330,000; AID 2599;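 active = inhibition above about 50% at the single tested dose, limit read from the data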;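 note: plate controls were DMSO wells with enzyme for no effect and DMSO wells lacking enzyme for full effect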
Target sequence (Q9GZR1 628-1112 limits assumed): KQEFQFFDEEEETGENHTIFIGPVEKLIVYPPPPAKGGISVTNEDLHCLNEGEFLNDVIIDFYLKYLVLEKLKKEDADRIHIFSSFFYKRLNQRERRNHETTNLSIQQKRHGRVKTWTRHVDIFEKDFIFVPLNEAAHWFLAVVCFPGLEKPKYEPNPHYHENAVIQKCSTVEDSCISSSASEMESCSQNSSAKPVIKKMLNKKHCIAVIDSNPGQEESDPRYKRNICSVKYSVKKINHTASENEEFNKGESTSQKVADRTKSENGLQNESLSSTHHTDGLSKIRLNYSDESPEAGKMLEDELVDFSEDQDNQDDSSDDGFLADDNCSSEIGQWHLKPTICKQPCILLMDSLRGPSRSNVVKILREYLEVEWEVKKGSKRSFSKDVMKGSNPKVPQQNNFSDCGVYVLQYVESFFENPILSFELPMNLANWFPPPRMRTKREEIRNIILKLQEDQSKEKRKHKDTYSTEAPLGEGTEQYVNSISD
SENP8 block-1 – blocks human SENP8 cleavage of Nedd8 substrate. recombinant SENP8, Nedd8 substrate fluorescence. Q96LD8. inhibition, % at 20 µM. hit rate 0.64% among 360,000; in the data active = inhibition mostly above about 40%, no sharp cut-off; inactive = mostly below about 27%
SENP7 block – SENP7 protease inhibition | hit rate 1.5% among 330,000 | Q9BQF6 | inhibition, % at 5 µM | recombinant SENP7, Z-RLRGG-aminoluciferin luminescence, 40 min;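 active = inhibition above about 50% at the single test dose, limit read from the data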;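 note: plate controls were DMSO with enzyme for no effect and no enzyme buffer wells for full effect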
C8 TRAIL sens – caspase-8 TRAIL sensitization; NB7+C8 cells + TRAIL, ATPlite viability luminescence; hit rate 1% among 360,000; inhibition (viability loss, TRAIL sensitization), % at 10 µM;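 active = compounds causing at least 50% loss of cell viability in the single-dose screen, relative to plate controls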
SENP8 block-2 – SENP8 protease inhibition; Q96LD8; purified SENP8, Z-RLRGG-aminoluciferin cleavage, luminescence; inhibition, % at 10 µM; hit rate 1.2% among 330,000; in the data active = inhibition above about 50%
PPC-1+TRAIL kill – kills PPC-1 cancer cells in the presence of TRAIL; PPC-1 cells + TRAIL, ATPLite viability luminescence; cell killing (% activity), % at 4 µM or 5 µM; hit rate 0.41% among 220,000;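 active = cell killing above 50% in the first pass at 4 µM, then a duplicate retest at 5 µM averaging 50% or more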;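 note: plate controls were cells with TRAIL plus DMSO for no effect and medium-only wells lacking cells for full effect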
SENP8 conf – confirmation of human SENP8 protease inhibitors; shares compounds with SENP7 block; Recombinant SENP8, Z-RLRGG-aminoluciferin luminescence, 60 min; inhibition, % at 12.5 µM; hit rate 40% among 6,200;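 active = mean inhibition across replicates above about 50%, limit read from the data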
SENP6 confirm – human SENP6 inhibition, confirmed; shares compounds with SENP7 block; recombinant SENP6, Z-RLRGG-aminoluciferin luminescence; inhibition, % at 12.5 µM; hit rate 58% among 6,200; AID 488915
SENP7 conf – confirmation of human SENP7 protease inhibitors | shares compounds with SENP7 block | recombinant SENP7, Z-RLRGG-aminoluciferin luminescence, 40 min | inhibition, % at 12.5 µM | hit rate 69% among 6,200 | AID 488917
Casp3 SENP sel – inhibits human caspase-3 in SENP selectivity test. hit rate 60% among 6,200. inhibition, % at 12.5 µM. shares compounds with SENP7 block. purified caspase-3, Z-DEVD-aminoluciferin luminescence, 60 min. AID 488918;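 active = mean inhibition above about 50%, limit read from the data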;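 note: plate controls were enzyme with DMSO for no effect and wells without caspase-3 for full effect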
SENP luc ctr – luminescence interference (SENP counter-screen). shares compounds with SENP7 block. Pre-incubated SENP8/Z-RLRGG-aminoluciferin, luciferase luminescence interference. inhibition, % at 12.5 µM. hit rate 39% among 6,200;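 active = mean inhibition above about 50% when retested at one dose, limit read from the data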;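 note: plate controls were DMSO wells with completed reaction for no effect and substrate without enzyme for full effect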
Starred values were filed as active, the others as inactive; i = inactive; nt = not tested or not shown. Shown are actives, neighbours in structure and some others; about 3% of the full set was active somewhere.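 Rule for the calls, unless noted: active = mean inhibition above about 50% in the one-dose retest (limit read from the data); inactive = the rest.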

SMILES	SENP6 inh	SENP8 block-1	SENP7 block	C8 TRAIL sens	SENP8 block-2	PPC-1+TRAIL kill	SENP8 conf	SENP6 confirm	SENP7 conf	Casp3 SENP sel	SENP luc ctr
Cc1ccccc1N=Nc1c(C)[nH]n(-c2ccccc2)c1=O	nt	nt	nt	nt	nt	25.1	nt	nt	nt	nt	nt
COc1cc(/C=C2\S/C(=N/S(=O)(=O)Cc3ccccc3)NC2=O)c([N+](=O)[O-])cc1OC	12.4	10.0	5.2	7.5	1.4	-2.6	nt	nt	nt	nt	nt
CCCc1cc(C(=O)Nc2ccc(F)c(Cl)c2)no1	92.9*	11.5	92.6*	-1.1	90.4*	nt	91.5*	92.7*	99.6*	89.1*	82.2*
CCCCCCOC(=O)c1ccc(N)cc1	10.8	15.2	9.6	-7.8	5.6	-6.8	nt	nt	nt	nt	nt
O=C(Nc1ccc(CN2CCCCC2)cc1)Nc1ccccc1Cl	2.3	17.5	8.8	10.9	-8.9	5.7	nt	nt	nt	nt	nt
Nc1c(-c2ccccc2)cnc2c(-c3ccccc3)cnn12	43.3	i	74.1*	83.7*	5.1	nt	7.5	18.7	50.0*	55.3*	2.5
C=CCNC(=O)C1CC(=O)N(c2ccc(OCc3ccc(F)cc3)cc2)C1 (stereo unspecified)	92.1*	7.9	91.0*	-3.3	79.4*	nt	64.7*	86.4*	96.1*	88.1*	23.1
Cc1ccc(NC(=O)c2cc(=O)[nH]c3ccccc23)cc1	-13.7	17.2	1.5	-11.3	2.8	nt	nt	nt	nt	nt	nt
Cc1cccc(NCc2nc3ccccc3n2Cc2ccccc2)c1	57.9*	-0.7	27.2	-6.2	22.7	-14.4	29.4	26.3	57.9*	25.4	34.8
Cc1ccc(C(=O)N/N=C\c2ccc([N+](=O)[O-])s2)cn1	39.2	31.7	11.4	33.4	30.6	5.3	nt	nt	nt	nt	nt
NC(=O)c1ccc(CN2CCc3ccccc3C2)cc1	-1.6	2.4	5.4	-1.4	-2.9	nt	nt	nt	nt	nt	nt
Cn1c2ccccc2c(=O)c2cc(C#CC3(O)CCCCC3)ccc21	95.7*	i	97.2*	92.2*	91.7*	nt	45.8	57.2*	35.5	62.3*	77.9*
CC(=O)Oc1cccc2c1C(=O)C1CC=CC(OC(C)=O)C1C2=O (stereo unspecified)	nt	-89.3	nt	2.9	nt	nt	nt	nt	nt	nt	nt
O=C(Nc1ccc(Cl)cc1)Nc1cccc(C(=O)O)c1	94.9*	13.7	96.8*	64.9*	94.9*	27.3	98.8*	99.2*	103.5*	86.7*	98.2*
O=C(Cn1cc(SCc2ccc(Cl)cc2)c2ccccc21)N1CCOCC1	66.7*	18.9	49.4	-5.4	44.4	-5.7	12.9	64.6*	82.4*	26.1	20.9
CC(=O)N1c2ccccc2S(=O)(=O)c2c1ccc1ccccc21	nt	-100.3	nt	-21.5	nt	nt	nt	nt	nt	nt	nt
CN(C)c1ccc(/C=N\Nc2ccccn2)cc1	68.1*	-172.5	54.2*	32.0	33.8	nt	58.0*	56.9*	86.2*	67.8*	28.5
COc1ccc(/C=N/Nc2ncccc2[N+](=O)[O-])c(OC)c1	99.5*	30.5	99.3*	7.4	96.6*	-2.8	99.1*	100.3*	103.5*	98.9*	18.9
CC1=NN(C(N)=S)C(=O)C1N=Nc1cccc(Cl)c1 (stereo unspecified)	91.7*	12.1	65.5*	11.5	84.6*	nt	37.4	89.7*	99.7*	89.5*	88.0*
COc1cc(NC(C)=O)ccc1NC(=O)c1cc2ccccc2o1	-12.9	-16.9	6.1	8.7	4.7	nt	nt	nt	nt	nt	nt
COC(=O)C1=C(C(=O)OC)[C@]2([C@H]3CCCCN[C@@H](Cc4ccccc4)C(=O)N3Cc3ccccc3)C=C[C@H]1O2	6.2	20.7	-3.1	8.4	6.3	nt	nt	nt	nt	nt	nt
CCc1ccc(-c2nc(SCC(=O)N(CC)C3CCS(=O)(=O)C3)n[nH]2)cc1 (stereo unspecified)	6.9	-14.0	0.1	38.0	9.0	nt	nt	nt	nt	nt	nt
COc1ccc(NC(=O)CCC(=O)N2CCC(c3ccccc3)=N2)cc1S(=O)(=O)N1CCCCC1	nt	-1.8	nt	-8.8	nt	nt	nt	nt	nt	nt	nt
O=C(/C=C\Nc1cccc(F)c1)c1cccs1	94.4*	-283.9	92.4*	27.0	88.8*	30.9	95.6*	96.9*	102.0*	93.3*	94.8*
C[C@H](NS(=O)(=O)c1ccc2c(c1)OCCCO2)C(=O)N1CCN(c2ccc(F)cc2)CC1	-2.1	-0.6	-9.7	1.3	-11.8	nt	nt	nt	nt	nt	nt
SMILES	SENP6 inh	SENP8 block-1	SENP7 block	C8 TRAIL sens	SENP8 block-2	PPC-1+TRAIL kill	SENP8 conf	SENP6 confirm	SENP7 conf	Casp3 SENP sel	SENP luc ctr
COC(=O)Nc1ccc(OCc2ccccc2)cc1	72.8*	7.6	1.9	24.9	47.8	9.7	52.9*	50.9*	82.2*	62.9*	17.6
COc1cc(/C=C/[N+](=O)[O-])ccc1OCc1cccc(C(=O)O)c1	51.5*	nt	23.7	nt	25.1	-3.3	57.1*	31.7	48.7	16.0	64.5*
COc1ccc(C(c2nnnn2Cc2ccccc2)N2CCN(c3nc4ccccc4s3)CC2)cc1 (stereo unspecified)	-5.8	16.9	-12.4	7.0	-13.4	-4.9	nt	nt	nt	nt	nt
Cc1cc(/C=C2/C(=O)NN(c3ccccc3)C2=O)c(C)n1-c1ccc(O)cc1	78.5*	50.4*	44.5	87.7*	55.5*	78.6*	3.0	65.7*	91.1*	62.5*	5.7
CC1/C(=N/O)CC(c2ccccc2)NC1c1ccccc1 (stereo unspecified)	-38.5	9.8	88.8*	-0.5	-8.3	-15.0	6.3	6.9	9.0	3.9	2.8
CC(C)CCNC(=O)c1cn(CC(C)C)c(=O)c2c1c1ccccc1n2C	-16.0	-300.8	-9.6	-24.4	-8.5	nt	nt	nt	nt	nt	nt
Nc1nonc1N/N=C\c1ccccc1	-18.6	10.7	7.6	-0.4	-2.9	-0.4	nt	nt	nt	nt	nt

Screening data from PubChem.
